Assay results: PubChem BioAssay AID602140 (NMMLSC, 2011)
The list shows a part of the results. Unmarked numbers belong to inactive results. The rule behind the calls is not given here.

System: Botulinum neurotoxin type F light chain protease (Clostridium botulinum)
Experiment: BoNT/F light chain protease inhibitors, confirmation, biochemical, flow cytometry, cherry pick 1 (AID 602140)
Details: multiplex microsphere protease cleavage assay, at 10 µM, stronger effect = higher value

| SMILES | inhibition [%] |
| --- | --- |
| CCN1CCN(C(C(=O)NC2CCCC2)c2cc3c(cc2[N+](=O)[O-])OCO3)CC1 (stereo not drawn) | -4.2 |
| O=S(=O)(NC1CCCCC1N1CCC(O)CC1)c1ccc(Cl)cc1 (stereo not drawn) | 2.2 |
| COc1cc2cc(CN(CCN3CCCC3)C(=O)Nc3ccccc3Cl)c(=O)[nH]c2cc1OC | 0.8 |
